These results are taken from PubChem BioAssay AID504832 (National Center for Advancing Translational Sciences (NCATS), 2011).

Among all 310,000 compounds or so, about 18,000 (5.8%) were called active. A call without a number means that no potency is given here. Inconclusive results (about 22%) are left out. This is one part of a sample in which actives are shown more often than they occur. Calls follow the shape of the dose curve; as a rule, active = well fitted inhibition curve with a large enough effect; inconclusive = small, poorly fitted or top-dose-only effect, or another doubt; inactive = no such curve, though single readings can be large or run the other way.
Potency is read from the fitted curve at half-maximal effect.

The nature of the experiment: Primary qHTS for delayed death inhibitors of the malarial parasite plastid, 48 hour incubation. Conditions: P. falciparum luciferase growth in erythrocytes; series mostly up to 28.7 µM. Put shortly:
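Luciferase-expressing P. falciparum in infected erythrocytes (2% hematocrit, 0.1% parasitemia final) in RPMI 1640/0.5% Albumax were exposed to compound for 48 hours at 37 C, 5% CO2; growth read as luminescence.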
(qHTS replaces the single test concentration by a dilution series.)
For `O=C(Cn1c(NCCO)nc2ccccc21)c1ccc(Cl)cc1Cl`, the Potency is 13.1 µM (active).
As for `Cc1ccc(NS(=O)(=O)c2cc3c(cc2C)NC(=O)CO3)cc1`, the Potency entry is “inactive”.
Then `CN1C2C=C(N(C(=O)c3ccc(Cl)cc3)c3ccccc3)CC1CC2` (configuration not stated), with “inactive”; and `CN(CC(=O)NNC(=O)CNC(=O)c1ccccc1Cl)S(=O)(=O)c1ccc(Cl)cc1`, with “inactive”; and `Cn1c(C(=O)NCCCN2CCN(c3cccc(Cl)c3)CC2)cc2c(=O)n(C)c3ccccc3c21`, with “inactive”.
Then `CCOC(=O)C1=C(N)N(c2ccc(C)cc2)C2=C(C(=O)CCC2)C1c1cccs1` (configuration not stated), with 9.28 µM (active).
As for `OC(CNCC1CCCO1)Cn1c2ccc(Br)cc2c2cc(Br)ccc21` (configuration not stated), the Potency was 0.586 µM (active).
Then `Cc1ccc(C(=O)CSc2ccccc2C(=O)O)cc1`, with “inactive”.
Then `O=C(COC(=O)/C=C/c1ccc(OC(F)F)cc1)NC1CCCCC1`, with “inactive”; and `COc1ccc(-c2cn(-c3ccc(C)cc3)c(=O)n2CC(=O)Nc2ccc(OC)c(OC)c2)cc1`, with 14.7 µM (active); and `Cc1[nH]c2ccccc2c1C(=O)COC(=O)C(C)C`, with “inactive”.
Then `CCN(CC)S(=O)(=O)c1ccc(N2CCOCC2)c(NC(=O)C2COc3ccccc3O2)c1` (configuration not stated), with “inactive”.
As to `O=C(Nc1ccc(Sc2ccc(Br)cc2)cc1)c1ccco1`, the Potency was 2.33 µM (active).
Then `CCN1CCN(c2ccc(S(=O)(=O)N3CCCCC3)cc2NC(=O)Cc2c(Cl)cccc2Cl)CC1`, with “inactive”; and `O=C(NCC(=O)N1CCN(c2ncc(C(F)(F)F)cc2Cl)CC1)c1ccc(Br)o1`, with “inactive”; and `CCN(CC(=O)Nc1c(F)cccc1F)C(=O)c1ccc(-c2ccccc2)cc1`, with “inactive”.
Then `CC(C)Cn1cnc2c1c(=O)n(CC(O)c1ccccc1)c(=O)n2CC(C)C` (configuration not stated), with 4.65 µM (active).
Then `C=CCOc1c(CNn2cn[nH]c2=S)cccc1OC`, with “inactive”.
For `COC(=O)c1ccc(COC(=O)c2cnc(Cl)c(Cl)c2)cc1`, the Potency result was “inactive”.
Then `COc1cccc(N(C(=O)CNC(=O)c2ccco2)C(C(=O)NC2CCCCC2)c2cccnc2)c1` (configuration not stated), with “inactive”; and `Clc1ccc(C[n+]2cc(-c3ccc(Cl)cc3)n3c2CCC3)cc1`, with 0.828 µM (active).
Then `Cc1ccc(CCNC(=O)c2ccc3nc4ccccc4c(=O)n3c2)cc1`, with “inactive”.
With `Cc1cc(-c2nnc(SCC(=O)Nc3ccc(F)cc3)n2N)n[nH]1`, the Potency result was “inactive”.
Take `CCOc1ccc2nc(N(CCN(C)C)C(=O)c3ccc4ccccc4c3)sc2c1`: the Potency entry was “inactive”.
Consider `COc1cc(Br)c(-c2sc(Nc3ccccc3)n[n+]2-c2ccccc2)cc1OC`, for which the Potency entry was “inactive”.
Then `CN(C)c1ccc(/C=N/N(Cc2ccccc2)c2ccccc2)cc1`, with “inactive”; and `CCCCc1nc2ccccc2c(NC(=O)CN2CCN(C)CC2)c1CCC`, with “inactive”.
Then `O=C(COC(=O)CNS(=O)(=O)c1ccc(F)c(F)c1F)NC1CCCC1`, with “inactive”.
Then `COC(=O)c1c(NC(=O)C2CC(C)=C(C)CC2C(=O)O)sc2c1CCCCC2` (configuration not stated), with “inactive”; and `O=C(OCCN=C1NS(=O)(=O)c2ccccc21)c1cccc([N+](=O)[O-])c1`, with “inactive”.
Take `CC(=O)c1ccc(S(=O)(=O)N2CCN(C(=O)/C=C/c3ccc4ccccc4n3)CC2)cc1`: the Potency was 11.7 µM (active).
Then `O=C(NCc1ccc2c(c1)OCO2)C(=O)NCC1OCCN1S(=O)(=O)c1ccc(F)cc1` (configuration not stated), with “inactive”; and `COCCNC(=O)c1onc(CSc2cccc(C)c2)c1C(=O)O`, with “inactive”; and `O=C(/C=C(O)/C=C/c1ccc(O)cc1)/C=C/c1ccc(O)cc1`, with “inactive”.
Turning to `CCN1C(=O)[C@@H]2[C@@H](c3ccc(-c4cccc(Cl)c4)cc3)N3CCC[C@@]3(C(=O)OC)[C@@H]2C1=O`, the Potency was 11.7 µM (active).
Then `CCn1c(=O)c(=O)[nH]c2c(=O)oc3ccc(S(=O)(=O)Nc4ccc(OC)cc4)cc3c21`, with “inactive”; and `CC(C)C(=O)N1CCN(c2nc(-c3ccccc3)c3c(c2C#N)CC(C)(C)OC3)CC1`, with 13.1 µM (active); and `Clc1ccc(Nc2ncnc3c2nnn3Cc2ccccc2)cc1`, with “inactive”.
Then `Cn1cnc2c1c(=O)n(Cc1ccccc1C#N)c(=O)n2C`, with “inactive”.
As for `CC1=C(C(=O)NC2CC(C)(C)Cc3c2cnn3-c2ccc(C)cc2)OCCO1` (configuration not stated), the Potency result was “inactive”.
For the molecule `NC(=O)COc1ccc2c3c(c(=O)oc2c1)CCCCC3`, the Potency result was “inactive”.
`COc1ccc(/C=C2/C(=O)N(c3ccccc3)N=C2C)c(OC)c1`: the Potency entry was “inactive”.
Then `CCCCc1ccc(NC(=O)NCc2cccnc2)cc1`, with “inactive”; and `CC(C)Nc1ncnc2c1nnn2Cc1ccccc1`, with “inactive”.
On to `O=C(C1CCN(Cc2ccc(Cl)cc2)CC1)N1CCN(Cc2ccc3c(c2)OCO3)CC1`, for which the Potency entry is “inactive”.
Then `O=C(c1ccccc1F)N1CCN(S(=O)(=O)c2ccc(Br)cc2)CC1`, with “inactive”; and `CCOC(=O)N1CCN(CCC(=O)Nc2ccccc2)CC1`, with “inactive”; and `Cc1ccc(NC(=O)C2CC(=O)N(c3ccc4c(c3)OCCO4)C2)cc1S(=O)(=O)N1CCCCCC1` (configuration not stated), with 11.7 µM (active).
`CN1c2ccccc2-c2nc3ccccc3n2C1c1ccco1` (configuration not stated): the Potency is 11.7 µM (active).
Then `COc1ccc(-c2noc(CNC(=O)C(C)Oc3ccccc3)n2)cc1` (configuration not stated), with “inactive”.
Then `O=C(c1cc2sccc2n1Cc1ccc(F)cc1)N1CCc2ccccc21`, with 14.7 µM (active); and `Cc1c(C(=O)NCCN(C)C)oc2ccc(S(=O)(=O)N3CCCC3)cc12`, with “inactive”.
Then `COc1ccc2oc(=O)c(C(=O)N3CCN(c4ccccc4F)CC3)cc2c1`, with “inactive”; and `CCN1CCN(c2nc(Nc3cccc(F)c3)nc(N)c2[N+](=O)[O-])CC1`, with 13.1 µM (active); and `O=C(Nc1ccccc1N1CCCCC1)c1cccc(F)c1`, with “inactive”.
As to `Cc1ccc(NC2CCCN(C(=O)CCc3cn[nH]c3)C2)cc1C` (configuration not stated), the Potency result was “inactive”.
Then `CCOc1ccc(OCCSc2nc3ccccc3n2CC(=O)O)cc1`, with “inactive”; and `C=CCOc1cccc(C2NC(=O)c3ccccc3O2)c1` (configuration not stated), with “inactive”.
Turning to `Cc1cc(OCC(=O)Nc2c(C)n(C)n(-c3ccccc3)c2=O)ccc1[N+](=O)[O-]`, the Potency entry is “inactive”.
Then `O=C(NCCc1c[nH]c2ccccc12)C(=O)NCC1CCCO1` (configuration not stated), with “inactive”; and `O=C1[C@H]2[C@@H](c3ccc(F)cc3)N3C(=O)N(c4ccc(C(F)(F)F)cc4)C(=O)[C@@]3(Cc3ccccc3)[C@H]2C(=O)N1C1CCCCC1`, with 4.65 µM (active).
Then `CN1CCN(C(=O)C(=O)c2cn(CC(=O)N3CCCC3)c3ccccc23)CC1`, with “inactive”.
